Data reported in PubChem BioAssay (NCATS).
Records with an inconclusive call do not appear. Values without a mark were called inactive. Calls of active or inactive are those of the source. Calls come from the whole dose curve; as a rule, active = well fitted curve in the direction sought with a large enough effect; inconclusive = small, poorly fitted or top-dose-only effect, or another doubt; inactive = no such curve, though single readings can be large; an effect the other way counts as inactive or inconclusive.

Assays:
[1] = target: Aldehyde dehydrogenase, mitochondrial (Homo sapiens) (UniProt P05091); assay: qHTS for Inhibitors of the Aldehyde Dehydrogenase Family (ALDH2) Primary screen (AID 2061308); note: nearly all actives have a fitted effect of over 55% in size; note: potency is the fitted concentration of half-maximal effect
[2] = target: Retinaldehyde dehydrogenase 3 (Homo sapiens) (UniProt P47895); assay: qHTS for Inhibitors of the Aldehyde Dehydrogenase Family (ALDH1A3) Validation screen (AID 2061312); note: % is set by controls: 0 for no effect and ±100 for the full control effect; nearly all actives have a fitted effect of over 45% in size
[3] = target: Retinaldehyde dehydrogenase 3 (Homo sapiens) (UniProt P47895); assay: qHTS for Inhibitors of the Aldehyde Dehydrogenase Family (ALDH1A3) Primary screen (AID 2061315);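 note: plate controls were DMSO vehicle for no effect and reference inhibitor for full effect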
[4] = BET inhibitor-based combinations targeting novel dependencies in MECOM-rearranged (r) AML: SET-2 cell line (AID 2202231); conditions: SET-2 AML cells viability, CellTiter-Glo luminescence, 48 h; viability: hits give low values, concentration not given here; note: nearly all actives have a fitted effect of over 35% in size; note: potency is the fitted concentration of half-maximal effect;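 for viability: plate controls were DMSO treated cells for no effect and wells without cells for full effect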
In short: (§1)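 Each compound was tested at eleven concentrations on cells seeded at 500/well. After two days' incubation, ATP-based luminescence reported viability; responses relative to DMSO and blank wells yielded AUC and cell-line-centred Z-AUC.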

[5] = BET inhibitor-based combinations targeting novel dependencies in MECOM-rearranged (r) AML: MV-4-11 cell line (AID 2202233); note: potency is the fitted concentration of half-maximal effect; nearly all actives have a fitted effect of over 45% in size
In short: (§2)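 First, 500 cells per well were seeded; next, drugs were pinned as 11-point doses; then plates sat 48 hr in the incubator; finally CellTiter-Glo was added and luminescence read, with AUC and Z-AUC computed.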

[6] = BET inhibitor-based combinations targeting novel dependencies in MECOM-rearranged (r) AML: UCSD-AML1 cell line (AID 2202235); note: nearly all actives have a fitted effect of over 40% in size; note: potency is the fitted concentration of half-maximal effect
In short: as §2

[7] = BET inhibitor-based combinations targeting novel dependencies in MECOM-rearranged (r) AML: HNT-34 cell line (AID 2202234); note: potency is the fitted concentration of half-maximal effect; nearly all actives have a fitted effect of over 35% in size
In short: as §2

[8] = BET inhibitor-based combinations targeting novel dependencies in MECOM-rearranged (r) AML: AML-191 cell line (AID 2202236; note: potency is the fitted concentration of half-maximal effect; nearly all actives have a fitted effect of over 35% in size)
In short: as §1

[9] = target: Retinal dehydrogenase 2 (Homo sapiens) (UniProt O94788); assay: qHTS for Inhibitors of the Aldehyde Dehydrogenase Family (ALDH1A2) Confirmation screens (AID 2061314); note: potency is the fitted concentration of half-maximal effect; nearly all actives have a fitted effect of over 65% in size
[10] = BET inhibitor-based combinations targeting novel dependencies in MECOM-rearranged (r) AML: OCI-AML3 cell line (AID 2202232); conditions: Potency: OCI-AML3 viability; note: potency is the fitted concentration of half-maximal effect; nearly all actives have a fitted effect of over 35% in size
In short: as §1

[11] = BET inhibitor-based combinations targeting novel dependencies in MECOM-rearranged (r) AML: AML-194 cell line (AID 2202237; note: potency is the fitted concentration of half-maximal effect; nearly all actives have a fitted effect of over 40% in size)
In short: as §1

[12] = target: Aldehyde dehydrogenase 1A1 (Homo sapiens) (UniProt P00352); assay: qHTS for Inhibitors of the Aldehyde Dehydrogenase Family (ALDH1A1) Confirmatory screens (AID 2061316); note: potency is the fitted concentration of half-maximal effect; nearly all actives have a fitted effect of over 65% in size

In the case of `O=C(N[C@H]1CCC[C@H](CO)C1)C1CCN(c2nc3cc(Cl)c(-c4ccc(Cl)cc4)cc3o2)CC1`, the Potency [1] is reported as “inactive”, the Potency [2] is reported as “inactive” and the Potency [3] is reported as “inactive”. For the same molecule, the Potency [4] was 20.9 µM (active), the Potency [5] was 23.5 µM (active) and the Potency [6] was “inactive”.
For `CNCc1ccc(C)c(NC(=O)c2ccc(Nc3nc(-c4ccccc4)c4ccccc4n3)cc2)c1`, the Potency [1] was “inactive”, the Potency [2] was “inactive” and the Potency [3] was “inactive”. The Potency [5] was 13.2 µM (active), the Potency [7] was 20.9 µM (active) and the Potency [8] was 20.9 µM (active).
With `Cc1ccc(-c2ccc(=O)n(CC(=O)N(C)C(C)c3ccco3)c2)cc1` (stereo not given) the Potency [1] was “inactive”, the Potency [9] was 2.01 µM (active) and the Potency [3] was “inactive”.
With `Cn1ncc(Cl)c1-c1cc(C(=O)N[C@H](CN)Cc2ccc(F)c(F)c2)sc1Cl` the Potency [1] was “inactive”, the Potency [2] was “inactive” and the Potency [3] was “inactive”. The Potency [4] was 20.9 µM (active), the Potency [10] was 18.6 µM (active) and the Potency [5] was 16.6 µM (active). The Potency [7] was 16.6 µM (active), the Potency [6] was 13.2 µM (active) and the Potency [8] was 26.3 µM (active). The Potency [11] was 16.6 µM (active).
For `CON(C)C(=O)N1N=C(c2cc(F)ccc2F)S[C@@]1(CCCN)c1ccccc1`, the Potency [1] was “inactive”, the Potency [2] was “inactive” and the Potency [3] was “inactive”. The Potency [4] was 0.0295 µM (active), the Potency [10] was 0.0093 µM (active) and the Potency [5] was 0.0118 µM (active). For the same molecule, the Potency [6] was 0.0105 µM (active) and the Potency [8] was 0.0132 µM (active).
With `CCCc1cc(C)[nH]c(=O)c1CNC(=O)c1cc(-c2ccc(N3CCN(C(C)C)CC3)nc2)cc2c1cnn2C(C)C` the Potency [1] was “inactive”, the Potency [2] was “inactive” and the Potency [3] was “inactive”. For the same molecule, the Potency [10] was 18.6 µM (active), the Potency [5] was 16.6 µM (active) and the Potency [7] was 20.9 µM (active). For the same molecule, the Potency [6] was 16.6 µM (active), the Potency [8] was 29.5 µM (active) and the Potency [11] was 14.8 µM (active).
For `O=C(Nc1ncc(Cc2ccc(C(F)(F)F)cc2)s1)c1ccc(-c2ccc([N+](=O)[O-])cc2)o1`, the Potency [1] was “inactive”, the Potency [9] was 22.5 µM (active) and the Potency [3] was “inactive”.
In the case of `Cc1cnc(-c2ccccc2C(C)C)nc1NCc1ccc(-n2ccnn2)cc1`, the Potency [1] is reported as “inactive”, the Potency [2] is reported as “inactive” and the Potency [3] is reported as “inactive”. The viability [4] was 86.2% and the Potency [6] was “inactive”.
In the case of `O=C(/C=C\n1cnc(-c2cc(C(F)(F)F)cc(C(F)(F)F)c2)n1)N1CC(F)(F)C1`, the Potency [1] is reported as “inactive”, the Potency [2] is reported as “inactive” and the Potency [3] is reported as “inactive”. The Potency [4] was 1.66 µM (active), the Potency [10] was 2.63 µM (active) and the Potency [5] was 1.32 µM (active). For the same molecule, the Potency [7] was 5.25 µM (active), the Potency [6] was 0.934 µM (active) and the Potency [8] was 1.32 µM (active). The Potency [11] was 1.05 µM (active).
With `CC(=O)Nc1sc2c(c1-c1nc3ccccc3s1)CCN(C(C)C)C2` the Potency [1] was “inactive”, the Potency [9] was 28.3 µM (active) and the Potency [3] was “inactive”.
For `OCCNC1CCCc2c1[nH]c1ccc(-c3ccccc3)cc21` (stereo not given), the Potency [1] was “inactive”, the Potency [2] was “inactive” and the Potency [3] was “inactive”. The Potency [4] was 11.8 µM (active), the Potency [10] was 16.6 µM (active) and the Potency [5] was 11.8 µM (active). The Potency [8] was 16.6 µM (active) and the Potency [11] was 13.2 µM (active).
In the case of `O=C(Nc1cn[nH]c1-c1nc2ccc(CN3CCOCC3)cc2[nH]1)NC1CC1`, the Potency [1] is reported as “inactive”, the Potency [2] is reported as “inactive” and the Potency [3] is reported as “inactive”. For the same molecule, the Potency [10] was 4.68 µM (active), the Potency [5] was 0.0263 µM (active) and the Potency [7] was 0.332 µM (active). For the same molecule, the Potency [6] was 0.118 µM (active), the Potency [8] was 2.09 µM (active) and the Potency [11] was 2.09 µM (active).
For `COCCOC(=O)C1=C(C)NC2=C(C(=O)CC(c3ccccc3OC)C2)C1c1cccc(O)c1` (stereo not given), the Potency [1] was “inactive”, the Potency [2] was “inactive” and the Potency [3] was “inactive”. The Potency [4] was 16.6 µM (active), the Potency [10] was 7.42 µM (active) and the Potency [5] was 5.25 µM (active). For the same molecule, the Potency [8] was 14.8 µM (active).
In the case of `N#Cc1c(-c2ccc(Cl)cc2)no[n+]1[O-]`, the Potency [1] is reported as 7.94 µM (active), the Potency [9] is reported as 10.1 µM (active) and the Potency [3] is reported as “inactive”.
With `Cc1cnc(Nc2ccc(CN3CCOCC3)cc2)nc1Nc1cccc(S(=O)(=O)NC(C)(C)C)c1` the Potency [1] was “inactive”, the Potency [2] was “inactive” and the Potency [3] was “inactive”. For the same molecule, the Potency [4] was 2.63 µM (active), the Potency [10] was 2.63 µM (active) and the Potency [5] was 0.417 µM (active). The Potency [7] was 1.18 µM (active), the Potency [6] was 1.48 µM (active) and the Potency [8] was 2.63 µM (active). For the same molecule, the Potency [11] was 2.35 µM (active).
With `c1nc(NCC2CCCCO2)c2cc(-c3ccc4c(c3)OCO4)ccc2n1` (stereo not given) the Potency [1] was “inactive”, the Potency [9] was 22.5 µM (active) and the Potency [3] was “inactive”. The Potency [12] was 12.7 µM (active).
For `C[C@H]1O[C@@H](O[C@H]2[C@@H](O)C[C@H](O[C@H]3[C@@H](O)C[C@H](O[C@H]4CC[C@@]5(C)[C@H](CC[C@@H]6[C@@H]5C[C@@H](O)[C@]5(C)[C@@H](C7=CC(=O)OC7)CC[C@]65O)C4)O[C@@H]3C)O[C@@H]2C)C[C@H](O)[C@@H]1O`, the Potency [1] was “inactive”, the Potency [2] was “inactive” and the Potency [3] was “inactive”. The Potency [10] was 0.118 µM (active), the Potency [6] was 0.132 µM (active) and the Potency [8] was 0.132 µM (active). For the same molecule, the Potency [11] was 0.118 µM (active).
In the case of `NC(=O)C1CCN(c2nc(-c3ccc(N4CCCCC4)nc3)cs2)CC1`, the Potency [1] is reported as “inactive”, the Potency [9] is reported as 12.7 µM (active) and the Potency [3] is reported as “inactive”.
For `O=C(c1ccc(F)c(F)c1Nc1ccc(I)cc1F)N1CC(O)([C@@H]2CCCCN2)C1`, the Potency [1] was “inactive”, the Potency [2] was “inactive” and the Potency [3] was “inactive”. For the same molecule, the Potency [7] was 0.742 µM (active), the Potency [6] was 0.296 µM (active) and the Potency [8] was 8.33 µM (active).
